Mito fusion yeast = mitochondrial division inhibition or fusion activation; S. cerevisiae fusion-defective mutant growth rescue, CellTiterGlo 48 h; Potency, µM (doses to about 46.1 µM), actives largely listed as activators; hit rate 0.23% among 320,000; AID 485298; note: nearly all actives have a fitted effect of over 45% in size
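Yeast fusion mutant, YPEG (non-fermentable carbon), compound, 48 h at 37C non-permissive; CellTiterGlo added, 10 min RT, luminescence read. Rescued growth = division inhibition.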
Abeta rescue = compounds reversing amyloid beta toxicity in yeast | yeast expressing A-beta42, growth rescue, OD600, 48 h; response scale: 0% DMSO, 100% iron-clioquinol control | Potency, µM (doses to about 46.1 µM), most hits filed as activators | AID 1347071 | hit rate 0.063% among 410,000; note: nearly all actives have a fitted effect of over 55% in size
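Growth rescue measured by 600 nm absorbance after 48 h yeast culture at 30 C with compound. Values normalized between DMSO and an equimolar ferric chloride plus clioquinol control.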
TDP-43 yeast inh = TDP-43 toxicity inhibition in yeast; Potency, µM (highest dose often 46.1 µM), most hits filed as activators; AID 652104; TDP-43 expressing yeast growth rescue, BacTiter-Glo, 24 h; hit rate 1.8% among 410,000; note: nearly all actives have a fitted effect of over 50% in size
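Yeast expressing TDP-43 (pregrown in raffinose, seeded at OD600=0.02 in galactose medium) exposed to compounds 24 hr at 30 deg C. Growth read by BacTiter-Glo luminescence; rescue of toxicity appears as increased signal.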
FUS yeast rescue = FUS proteinopathy suppression in yeast | hit rate 0.24% among 390,000 | Potency, µM (titrated, usually from 76.6 µM), hits mostly activators | S. cerevisiae FUS-expressing, growth rescue, OD600, 24 h; note: nearly all actives have a fitted effect of over 55% in size
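Absorbance at 600 nm, taken 24hr after compound addition, measured rescue of FUS-yeast growth at 30C. Induction used 2% galactose with seeding at OD 0.005. Controls: CP55940 from 92uM final, DMSO only.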
A-T KAP1 phos = candidate therapy for ataxia-telangiectasia; F2112 A-T fibroblasts, KAP-1 phosphorylation AlphaLISA; neocarzinostatin DNA damage 30 min before lysis; Potency, µM (highest dose often 57.5 µM), most hits filed as activators; hit rate 0.19% among 320,000; note: nearly all actives have a fitted effect of over 45% in size
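ATM-like activity read as KAP-1 phosphorylation via AlphaLISA donor/acceptor antibody pairs after lysis and 6 hr at 25C. Cells were ATM-null patient fibroblasts (F2112, hTERT), dosed 60 min, then exposed to the DSB inducer NCS for 30 min.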
aSyn rescue = inhibitors of alpha-synuclein toxicity in yeast; Yeast expressing alpha-synuclein, growth rescue, BacTiter-Glo, 24 h; Potency, µM (titrated, usually from 46.1 µM), actives largely listed as activators; hit rate 0.14% among 370,000; AID 652106; note: nearly all actives have a fitted effect of over 65% in size
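Screening used galactose-induced yeast with toxic alpha-synuclein levels, exposed to compound for 24 hr at 30 deg C. Cell growth, read with BacTiter-Glo luminescence, gave the measured signal.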
Numbers stand for hits; - = inactive; ? = inconclusive; . = not tested or not shown; ! = a repeat was not active; [ ] = dose if it differs, or a comment. This is a sample that favours compounds with a hit; in the whole collection about 2.4% have one here. Calls come from the whole dose curve; as a rule, active = well fitted curve in the direction sought with a large enough effect; inconclusive = small, poorly fitted or top-dose-only effect, or another doubt; inactive = no such curve, though single readings can be large; an effect the other way counts as inactive or inconclusive.

SMILES | Mito fusion yeast | Abeta rescue | TDP-43 yeast inh | FUS yeast rescue | A-T KAP1 phos | aSyn rescue
CCN(c1ccc(C)cc1)S(=O)(=O)c1nnc(NC(=O)C2CCCCC2)s1 | . | - | - | - | . | .
CCCC1CCC2(CCCN2CCOC(=O)Nc2cccc(Cl)c2)CC1 (stereo not drawn) | . | . | . | - | . | .
Cn1nc(C(F)(F)F)c(C(=O)Nc2ccc(C(F)(F)F)cc2)c1Cl | - | - | 20µM | - | - | -
CCCN1CNc2c(c(=O)[nH]c(=S)n2CCc2cccc(Cl)c2Cl)C1 | . | . | . | - | . | -
CCC(C)NC(=O)c1ccc(COc2ccccc2Cl)cc1 (stereo not drawn) | - | - | ? | - | - | -
Cn1c(SCC(=O)c2ccc3c(c2)NC(=O)CO3)nc2ccccc21 | - | - | -[0.397 µM] | - | - | -
COc1ccc(/C=C(/C(=O)Nc2ccccc2C(=O)NC(C)C)c2ccccc2)cc1 | - | - | 20µM | - | - | -
CCN1C(=O)[C@H]2[C@@H](c3ccc(-c4ccccc4)cc3)N[C@@](C)(C(=O)OC)[C@H]2C1=O | - | - | - | - | - | -
COC(=O)[C@@]12CCCN1[C@H](c1ccc(-c3ccc(OC)cc3)c(OC)c1)[C@@H]1C(=O)N(C)C(=O)[C@@H]12 | - | - | ? | ? | - | -
Cc1ccc(OCc2nc3ccccc3n2C(C(=O)Nc2c(C)cccc2C)C2CC2)cc1 (stereo not drawn) | . | - | - | 8.9µM | . | -
Cc1noc(C)c1CSc1nc2ccccc2[nH]1 | - | - | - | - | - | -
Cn1nnc2c(NCc3ccccc3)ncnc21 | . | - | - | - | . | .
CCSC1=NC2(CCCCC2)Nc2sc3c(c21)CCCC3 | - | - | - | 35µM | - | -
O=S(=O)(c1ccc(F)cc1)c1snnc1-c1ccccc1 | - | - | 14.1µM | - | - | -
O=C(OCc1ccccc1Cl)c1ccc(-n2cnnc2)cc1 | - | - | 12.6µM | - | - | -
CCCN(C(=O)c1coc(=O)c2ccccc12)c1ccccc1C | . | - | - | - | . | .
COc1cccc(-c2sc3ccc(OC)cc3c2C#CCC(C)O)c1 (stereo not drawn) | - | - | 25µM | ? | - | -
O=C(COC(=O)/C=C/c1ccc(C(F)(F)F)cc1)NC1CCCC1 | - | - | 10µM | - | - | -
COc1ccc(C(=O)Nc2ccccc2N2CCCCC2)cc1[N+](=O)[O-] | - | - | 18µM | - | - | -
COc1ccc(C(=O)C2(C(=O)Nc3cc(C)cc(C)c3)CC(c3ccccc3C(F)(F)F)=NO2)cc1 (stereo not drawn) | . | . | . | - | . | .
Cc1cccc(NS(=O)(=O)c2ccc(C(=O)N3CCN(c4ccccc4O)CC3)cc2)c1C | - | - | - | 31.6µM | - | -
Cc1cccc(Nc2nc3ccccc3s2)c1C | - | ? | 11.2µM | - | - | -
COc1ccc(C(=O)/C=C2/C(=O)Nc3ccccc32)cc1 | - | - | 2.8µM | - | - | -
CCCCCCSc1cc(C)nc2ncnn12 | - | - | 25µM | - | - | -
CN(C)c1ccc(C(CNC(=O)c2ccccc2)c2c[nH]c3ccccc23)cc1 (stereo not drawn) | ? | - | - | 11µM | - | -
SMILES | Mito fusion yeast | Abeta rescue | TDP-43 yeast inh | FUS yeast rescue | A-T KAP1 phos | aSyn rescue
C[C@@H](CN1CCC(Cc2ccccc2)CC1)[C@@H](O)c1ccc(O)cc1 | 23µM! | - | - | - | - | -
O=C(c1ccccc1)N1CCN=C1SCc1ccc([N+](=O)[O-])cc1 | - | - | 10µM | - | - | -
CCc1ccc2oc(-c3cc(N=Cc4cccc(OC)c4O)ccc3O)nc2c1 | - | - | 16µM | - | - | -
Cc1cccc(-n2nnc(C(=O)NC3CCCc4ccccc43)c2N)c1 (stereo not drawn) | - | - | 15.8µM | - | - | -
C[C@@H]1CN([C@H](C)CO)C(=O)CCCn2nncc2CO[C@@H]1CN(C)S(=O)(=O)c1ccccc1F | . | - | 15.8µM | - | . | -
CCCCC(=O)NNC(=S)NC(=O)CCC | - | ? | - | - | . | 25.1µM
CC1(C(=O)Nc2ccc3c(c2)OCCO3)CN(S(C)(=O)=O)CC(=O)N1Cc1cccc(C(F)(F)F)c1 (stereo not drawn) | . | - | 22.4µM | - | . | -
CCOc1ccccc1N1CCN(C(=O)/C=C/c2cccc([N+](=O)[O-])c2)CC1 | - | - | 14µM | - | - | -
O=S(=O)(Nc1ccc2c(c1)OCCO2)c1cccc(F)c1 | - | - | - | - | - | -
O=C(COc1ccccc1)OCc1csc(Nc2ccccc2)n1 | - | - | - | - | - | -
CCOc1ccc(NC(=O)CSc2oc(-c3ccc(F)cc3)nc2S(=O)(=O)c2ccc(C)cc2)cc1 | . | - | - | - | . | .
CCOc1ccc(CNC(=O)Cn2nc(C)c3sc4ccccc4c3c2=O)cc1 | . | - | - | - | . | .
O=C(C1CCCCC1)N1CCN=C1SCc1cccc([N+](=O)[O-])c1 | - | - | 17.8µM | - | - | -
CCOc1ccc(C(=O)Nc2ccc3oc(-c4ccc5ccccc5c4)nc3c2)cc1 | . | - | - | - | . | .
COc1ccc(N2CCN(C(=O)CSc3ncn[nH]3)CC2)cc1 | - | - | - | - | - | -
COc1ccc(C)c(NC(=O)[C@@H]2CCCN2S(=O)(=O)c2cccc3cccnc23)c1 | . | . | . | - | . | .
CC1CC(NC(=O)c2cc3c(=O)n4ccccc4nc3n2C)CC(C)(C)C1 (stereo not drawn) | - | - | ? | - | 28.2µM | -
CCc1ccccc1NC(=O)c1sc2nc(C)cc(C)c2c1N | - | - | 18µM | - | - | -
COC(=O)c1c(C)oc2ccc(N(C(=O)c3ccncc3)S(=O)(=O)c3ccc(Br)cc3)cc12 | - | - | ? | ? | . | .
Cc1ccc(N2C(=O)CC(Sc3ccccc3C(=O)O)C2=O)cc1 (stereo not drawn) | - | - | ? | . | - | -
COc1ccc(-c2csc(C(O)c3ccc(F)c(F)c3)n2)cc1 (stereo not drawn) | . | - | ? | - | . | 11.2µM
CCCCCCCCCCS(=O)(=O)N/N=C/c1ccc(O)cc1 | - | - | 14.1µM | - | - | ?
Brc1cccc(-c2nnc(SCc3ccon3)n2-c2ccccc2)c1 | - | - | 18µM | - | - | -

From PubChem
